# Source: PubChem BioAssay (NCATS)
# Inconclusive results are not listed. A call without a number means that no potency is given here. Values without a mark were called inactive. Active and inactive are the calls of the source. The call rests on the fitted dose curve; in most records, active means well fitted inhibition curve with a large enough effect; inconclusive means small, poorly fitted or top-dose-only effect; inactive means no such curve, though single readings can be large or run the other way.
# Columns and labels:
# [1] = test system: Zika virus NS2B-NS3 protease (unlinked complex); assay: Primary screen GU Rhodamine qHTS for Zika virus inhibitors: Unlinked NS2B-NS3 protease assay (AID 1347159); further: nearly all actives have a fitted effect of over 60% in size
# In short: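 Enzyme 25 nM in Tris-HCl pH 8.0 + 0.01% Tween 20; compounds up to 114 microM, 15 min RT dark; + Rhod110 substrate 1.5 microM; read t0 and 15 min; delta fluorescence → % inhibition → 4-parameter Hill fit.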
# [2] = test system: Zika virus NS2B-NS3 protease (linked construct); assay: Primary screen NINDS Rhodamine qHTS for Zika virus inhibitors (AID 1347160); further: nearly all actives have a fitted effect of over 55% in size
# In short: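 Enzyme (25 nM, linked NS2B-NS3) was preincubated 15 min with compound in 10 mM Tris-HCl pH 8.0, 0.01% Tween 20. Rhodamine110 substrate (1.5 microM) was then added and fluorescence read at start and after 15 min.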
Structure (SMILES),Potency [1],Potency [2],"activity change, negative = inhibition [1]"
CC1OC(OC2CCC3(C)C(CCC4(C)C3C=CC35OCC6(CCC(C)(C)CC63)CCC45C)C2(C)CO)C(OC2OC(CO)C(O)C(O)C2O)C(O)C1OC1OC(CO)C(O)C(O)C1O (centres undefined),inactive,inactive,
CC(=O)OC1(C)CC(O)C2(O)C=COC(OC3OC(CO)C(O)C(O)C3O)C12 (centres undefined),inactive,inactive,
Fc1ccccc1-c1nc2ccn(Cc3ccc(-c4ccc(C(F)(F)F)cc4C(F)(F)F)nn3)cc-2n1,inactive,inactive,
O=C(NCCN1CCCC1)c1cc(-c2ccc(CN3CCOCC3)cc2)nc2ccc(F)cc12,inactive,inactive,
C=C1C2(C)CC3C4(C)OC(C5OC56C4=CC(=O)OC6(C)C)C3(C)C13C(=O)OC(C)C3(O)C2=O (centres undefined),inactive,inactive,
C=C(C(=O)O)[C@@H]1CC[C@@]2(C)CC[C@@H](O)C(=C)C2C1 (some centres undefined),inactive,inactive,
NC(Cc1c[nH]c2ccc(O)cc12)C(=O)O (centres undefined),inactive,inactive,
CC(=O)NCC1CN(c2ccc(-c3ccc(CNCc4cn[nH]n4)cc3)c(F)c2)C(=O)O1 (centres undefined),inactive,inactive,
C[C@@H]1C[C@@H](O)[C@@]23CO[C@]2(CO)CCC[C@@H]3[C@@]12C[C@@H](c1ccoc1)OC2=O,inactive,inactive,
CNc1nc(C)nc(N[C@H]2CCC[C@@H](C(=O)NCc3ccc(C#N)cc3C(F)(F)F)C2)n1,inactive,inactive,
COc1cc(O)c2c(c1Cl)CC(C)OC2=O (centres undefined),inactive,inactive,
COc1cccc2c1c(O)c(C(=O)N(C)c1ccc(C(F)(F)F)cc1)c(=O)n2C,inactive,inactive,
C=CC(C)(O)C1CC2C3(C)CCCC(C)(C)C3C(O)C(O)C2(C)O1 (centres undefined),inactive,inactive,
COc1ccc2[nH]c(S(=O)Cc3ncc(C)c(OC)c3C)nc2c1 (centres undefined),inactive,inactive,
Cn1cc(Nc2cnccc2C(=O)O)c2cccnc21,inactive,inactive,
CC1=C(CO)C2(C)CCCC(C)(C)C2C(O)C1O (centres undefined),inactive,inactive,

Structure (SMILES),Potency [1],Potency [2],"activity change, negative = inhibition [1]"
CN(C)CC(c1ccc(O)cc1)C1(O)CCCCC1 (centres undefined),inactive,inactive,
Nc1c(-c2ccccc2)nc(Cl)c2c(O)n[nH]c(=O)c12,inactive,inactive,
CC(=O)O[C@@H](C[C@@H]1C=C(C)C(=O)O1)[C@H](C)[C@H]1CCC2[C@@]3(C)CC[C@H](O[C@@H]4O[C@H](CO)[C@@H](O)[C@H](O)[C@H]4O[C@@H]4O[C@@H](C)[C@H](O)[C@@H](O)[C@H]4O)C(C)(C)C3CC[C@@]2(C)[C@@]12COC(=O)C2 (some centres undefined),inactive,inactive,
C=C1CC23CC1CCC2C12OC(=O)C(C)(C(O)C(O)C1O)C2C3C(=O)O (centres undefined),inactive,inactive,
C/C=C1/[C@H](O[C@@H]2O[C@H](CO)[C@@H](O)[C@H](O)[C@H]2O)OC=C(C(=O)OC)[C@H]1CC(=O)OCCc1ccc(O)c(O)c1,inactive,inactive,
COc1ccc(C2(O)c3ccccc3NC(=O)C2OC)cc1 (centres undefined),inactive,inactive,
O=C(O)c1cc(O[C@@H]2O[C@H](CO)[C@@H](O)[C@H](O)[C@H]2O)ccc1O,inactive,inactive,
COC(=O)C[C@H]1C(C)(C)[C@H](OC(=O)C(C)C)C2CC3=C4CC(=O)O[C@@H](c5ccoc5)[C@]4(C)CCC3[C@@]1(C)C2=O (some centres undefined),inactive,inactive,
COc1c(C)c(OCC(O)C(C)(C)O)cc2c1CNC2=O (centres undefined),inactive,inactive,
O=C(O)c1ccnc(-c2cc(C(=O)NCCc3ccccc3)ccn2)c1,inactive,inactive,
CC(=O)OC1CC2(C)C(CCC(C)C23Cc2c(O)cc4c(c2O3)CNC4=O)C(C)(C)C1O (centres undefined),inactive,inactive,
O=C(O)CCc1c(C(=O)O)[nH]c2cc(Cl)cc(Cl)c12,inactive,inactive,
CC(=O)OCC1OC(OC2COC(OC3COC(OC4C(OC5C(CO)OC(OC6CCC7(C)C(CCC8(C)C7CC=C7C9CC(C)(C)CCC9(C(=O)OC9OC(CO)C(O)C(O)C9OC9OCC(OC%10OCC(O)(CO)C%10O)C(O)C9O)C(O)CC78C)C6(C)C)C(O)C5O)OCC(O)C4O)C(O)C3O)C(O)C2O)C(OC(=O)/C=C/c2ccccc2)C(O)C1OC(C)=O (centres undefined),,inactive,8.67% [at 19.1 µM]
O=C(/C=C/C=C/c1ccc2c(c1)OCO2)N1CCCCC1,inactive,inactive,
CSCC1OC(n2cnc3c(=O)[nH]cnc32)C(O)C1O (centres undefined),inactive,inactive,
CC(C)=CCC[C@](C)(O[C@@H]1O[C@H](CO[C@@H]2OC[C@H](O)[C@H](O)[C@H]2O)[C@@H](O)[C@H](O)[C@H]1O)[C@H]1CC[C@]2(C)[C@@H]1[C@H](O)C[C@@H]1[C@@]3(C)CC[C@H](O[C@@H]4O[C@H](CO)[C@@H](O)[C@H](O)[C@H]4O[C@@H]4O[C@H](CO)[C@@H](O)[C@H](O)[C@H]4O)C(C)(C)[C@@H]3CC[C@]12C,inactive,inactive,
